Rows were chosen to be rich in hits. Some 4.7% of all compounds tested hit in one or more screens of this group.
rCAG binder: r(CAG) repeat RNA binding | TO-PRO-1 dye displacement fluorescence | 370,000 tested, 1.3% active | inhibition, % at 3 µM;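 active = inhibition above the plate cutoff, the mean of all test compounds on that plate plus 3 SD, cut at about 35% in these data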;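 note: 0% = DMSO alone and 100% = 100 µM mitoxantrone as full dye displacement; higher means more dye released from RNA so lower well fluorescence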
KLK7 zymogen act: proKLK7 (human) activation, primary screen; activation, % at 7 µM; purified proKLK7, EDANS-DABCYL substrate fluorescence; 100% is mature enzyme control, 0% vehicle; P49862; AID 652039; 370,000 tested, 0.9% active;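 active = activation above the mean of all tested compounds plus 3 SD, computed per campaign excluding outliers beyond control limits, cut at about 13% in these data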
ADAM10 inh: ADAM10 inhibition, QFRET primary screen. recombinant ADAM10, EDANS/DABCYL FRET peptide cleavage, 3 h. inhibition, % at 7 µM. 370,000 tested, 0.62% active. AID 720582;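 active = inhibition above a per-campaign cutoff equal to the mean of compounds falling between control-based bounds plus 3 SD, cut at about 20% in these data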;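 note: 0% = DMSO wells while the 100% control is not disclosed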
Target sequence (O14672 214-748 limits assumed): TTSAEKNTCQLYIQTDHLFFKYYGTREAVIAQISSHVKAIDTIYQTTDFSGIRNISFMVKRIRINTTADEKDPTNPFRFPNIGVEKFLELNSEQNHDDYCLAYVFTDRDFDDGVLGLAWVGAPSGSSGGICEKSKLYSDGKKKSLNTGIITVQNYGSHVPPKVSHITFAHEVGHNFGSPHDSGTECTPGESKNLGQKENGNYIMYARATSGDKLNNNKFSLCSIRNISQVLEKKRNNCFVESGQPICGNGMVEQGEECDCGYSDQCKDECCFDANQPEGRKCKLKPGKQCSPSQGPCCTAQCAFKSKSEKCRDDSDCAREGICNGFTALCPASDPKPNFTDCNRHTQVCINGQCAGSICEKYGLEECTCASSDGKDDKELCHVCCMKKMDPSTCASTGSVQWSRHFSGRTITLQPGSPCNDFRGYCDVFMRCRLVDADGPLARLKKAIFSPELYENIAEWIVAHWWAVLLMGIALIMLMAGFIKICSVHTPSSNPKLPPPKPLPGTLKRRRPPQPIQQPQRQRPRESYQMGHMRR
MPTP inh: permeability transition pore inhibition | isolated mouse mitochondria, Ca2+ swelling absorbance, 30 min | inhibition, % at 10 µM | 360,000 tested, 1.4% active | AID 602449;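 active = inhibition of 50% or more, scaled per plate between neutral and stimulator controls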;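 note: 0% = DMSO wells given calcium and 100% = 1 mM EGTA wells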
ADAM17 inh: inhibits human ADAM17 | P78536 | recombinant ADAM17, EDANS/DABCYL FRET peptide cleavage | inhibition, % at 6.95 µM | 370,000 tested, 0.83% active;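 active = inhibition above the mean of compounds lying between control limits plus 3 SD, set per campaign, cut at about 8.5% in these data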;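 note: 0% = DMSO-only wells as the low control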
DSG3 Ab inh: inhibitors of pemphigus antibody binding to human desmoglein-3. P32926. DSG3-coupled beads, scFv-anti-DSG3-GFP binding, flow cytometry; active compounds read low. binding (percent of control), % at 10 µM. 310,000 tested, 0.48% active. AID 588358;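 active = binding more than 3 SD below its plate's average and above zero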;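 note: hits lower antibody fragment binding to DSG3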
Rh123 counter: Rhodamine 123 counter-screen of mitochondrial pore hits. AID 624504. isolated mitochondria, membrane potential, Rhodamine 123 fluorescence. inhibition, % at 10 µM. shares compounds with MPTP inh. 5,000 tested, 78% active; in the data active = inhibition above about 22%;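 note: 0% = DMSO vehicle and 100% = positive control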
MPTP abs DR: MPTP inhibition, dose response swelling confirmation; AID 651561; IC50, µM; shares compounds with MPTP inh; 780 tested, 58% active; isolated mitochondria swelling, absorbance; in the data active = IC50 below about 20 µM
MPTP cs DR: active in counter-screen for permeability transition pore inhibitors | shares compounds with MPTP inh | isolated mitochondria counterscreen, fluorescence read-out | IC50, µM | 780 tested, 49% active | AID 651564; in the data active = IC50 below about 80 µM
* = called active by the depositor.

`Cc1cccc(CSCCNC(=S)Nc2ccccc2)c1` gave rCAG binder 3, KLK7 zymogen act 0, ADAM10 inh 7, MPTP inh 82*, ADAM17 inh 5, DSG3 Ab inh 104 and Rh123 counter 79*.
For CSc1nc2c(c(=O)[nH]c(=O)n2C)n1C/C=C(\C)Cl the results were rCAG binder -1, KLK7 zymogen act 0, ADAM10 inh -1, MPTP inh -1, ADAM17 inh -4 and DSG3 Ab inh 100.
`COc1[nH]c(/N=C/c2ccccc2)c(C#N)c1C#N` gave rCAG binder -138, KLK7 zymogen act 1, ADAM10 inh -38, MPTP inh 87*, ADAM17 inh -10 and Rh123 counter 33*.
For CCN=C1S/C(=C\c2ccc(-c3cccc(C(=O)O)c3)o2)C(=O)N1CC the results were MPTP inh 11 and DSG3 Ab inh 99.
For CCN1/C(=C/C(C)=C/c2sc3ccccc3[n+]2CC)Sc2ccccc21 the results were rCAG binder 16, KLK7 zymogen act 0, ADAM10 inh 2, MPTP inh 199*, ADAM17 inh 7, DSG3 Ab inh 23* and Rh123 counter 68*.
CC[C@@]12C(=O)N(c3ccc(OC)cc3)C(=O)N1[C@H](c1ccc(Cl)cc1)[C@@H]1C(=O)N(C3CCCCC3)C(=O)[C@@H]12 was read as rCAG binder 2, KLK7 zymogen act 0, ADAM10 inh 6, MPTP inh 0, ADAM17 inh -1 and DSG3 Ab inh 104.
`CC(C)(C)C(=O)NC1CCCCN(Cc2ccc(Cl)cc2)C1=O` (stereo not drawn) gave rCAG binder 0, KLK7 zymogen act 0, ADAM10 inh 6 and ADAM17 inh -2.
Screening C#CCOCCOCCOCCNc1nc(N2CCN(C(=O)[C@H](CCCN=C(N)N)n3cc(C(N)[C@@H](C)CC)nn3)CC2)nc(N2CCN(C(=O)[C@H](CCCCN)n3cc([C@@H](N)[C@H](C)CC)nn3)CC2)n1 (stereo partly drawn) returned rCAG binder 17, KLK7 zymogen act 0, ADAM10 inh -4, MPTP inh 101*, ADAM17 inh 0, DSG3 Ab inh 108, Rh123 counter -6, MPTP abs DR 1.5* and MPTP cs DR >80.
Screening COc1ccc2c(C)cc(SCC(=O)Nc3nsc(-c4ccc(C)cc4)n3)nc2c1 returned rCAG binder 1, KLK7 zymogen act 0, ADAM10 inh -12, MPTP inh -1, ADAM17 inh -3 and DSG3 Ab inh 110.
COc1cc(/C=N/NC(=S)Nc2cccc(S(=O)(=O)N(C)C)c2)cc(OC)c1O was read as rCAG binder 6, KLK7 zymogen act -1, ADAM10 inh 0, MPTP inh 4, ADAM17 inh 1 and DSG3 Ab inh 101.
For O=C(Nc1ccc2snnc2c1)Nc1cccc2ccccc12 the results were rCAG binder 26, KLK7 zymogen act -1, ADAM10 inh -27, MPTP inh 106*, ADAM17 inh -9, DSG3 Ab inh 93 and Rh123 counter 69*.
For CC1CN(C(=O)c2cc3ccccc3cc2O)CC(C)O1 (stereo not drawn) the results were rCAG binder -2, KLK7 zymogen act -19, ADAM10 inh -8, MPTP inh 2, ADAM17 inh -8 and DSG3 Ab inh 93.
For Cc1ccc(C(=O)c2ccc([N+](=O)[O-])cc2)cc1 the results were rCAG binder -3, KLK7 zymogen act 0, ADAM10 inh 9, MPTP inh 1, ADAM17 inh 1 and DSG3 Ab inh 84.
`O=C(NC(c1ccc(Cl)cc1)c1ccsc1)C1CCN(CCOc2ccc(Cl)cc2)CC1` (stereo not drawn) gave rCAG binder 3, KLK7 zymogen act 1, ADAM10 inh 3, MPTP inh 2 and ADAM17 inh 4.

Screening results as filed in PubChem BioAssay.
